Source: PubChem (several laboratories)
PrPC surface inh: inhibitors of human cell surface prion protein PrPC, primary screen, cell-based, TR-FRET | Major prion protein (Homo sapiens), P04156 | TR-FRET read-out | inhibition, % at 13.8 µM | actives 0.43% (n = 370,000) | AID 720596, 2013; in the data active = inhibition above about 24%; note: 0% = median of the test wells and 100% = reference compound wells
PfHsp40 rescue: rescue of yeast from PfHsp40 toxicity, primary screen, S. cerevisiae, ATP luminescence; S. cerevisiae expressing PfHsp40, growth rescue; growth rescue, % at 12.5 µM; actives 0.68% (n = 340,000); in the data active = growth rescue above about 28%, passing the limit was not always enough; inconclusive = no clear call, values can overlap the other calls;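 note: yeast W303a lacking pdr1 and pdr3 grown in galactose medium; growth measured after three days at 30 °C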
BJeLR viability: MLPCN primary cell-based screen for lethality selective to Ras in HRASV12 cells; BJeLR (HRASV12) viability, CellTiter-Glo ATP luminescence, 48 h; inhibition, % (test concentration not listed); actives 0.17% (n = 300,000); AID 1554, 2009; in the data active = inhibition above about 50%; inconclusive = no clear call, values can overlap the other calls
RecA splice inh: Mtb RecA intein splicing inhibitors, primary screen, biochemical, fluorescence, HTS; AID 2221, 2009; inhibition, % (test concentration not listed); actives 0.75% (n = 290,000); Protein RecA (Mycobacterium tuberculosis (strain ATCC 25618 / H37Rv)), P9WHJ3; cell-free RecA intein splicing; in the data active = inhibition above about 30%; inconclusive = no clear call, values can overlap the other calls;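 note: 0% = vehicle wells and 100% = reference inhibitor control wells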
Target sequence (P9WHJ3 whole entry, looked up, canonical isoform): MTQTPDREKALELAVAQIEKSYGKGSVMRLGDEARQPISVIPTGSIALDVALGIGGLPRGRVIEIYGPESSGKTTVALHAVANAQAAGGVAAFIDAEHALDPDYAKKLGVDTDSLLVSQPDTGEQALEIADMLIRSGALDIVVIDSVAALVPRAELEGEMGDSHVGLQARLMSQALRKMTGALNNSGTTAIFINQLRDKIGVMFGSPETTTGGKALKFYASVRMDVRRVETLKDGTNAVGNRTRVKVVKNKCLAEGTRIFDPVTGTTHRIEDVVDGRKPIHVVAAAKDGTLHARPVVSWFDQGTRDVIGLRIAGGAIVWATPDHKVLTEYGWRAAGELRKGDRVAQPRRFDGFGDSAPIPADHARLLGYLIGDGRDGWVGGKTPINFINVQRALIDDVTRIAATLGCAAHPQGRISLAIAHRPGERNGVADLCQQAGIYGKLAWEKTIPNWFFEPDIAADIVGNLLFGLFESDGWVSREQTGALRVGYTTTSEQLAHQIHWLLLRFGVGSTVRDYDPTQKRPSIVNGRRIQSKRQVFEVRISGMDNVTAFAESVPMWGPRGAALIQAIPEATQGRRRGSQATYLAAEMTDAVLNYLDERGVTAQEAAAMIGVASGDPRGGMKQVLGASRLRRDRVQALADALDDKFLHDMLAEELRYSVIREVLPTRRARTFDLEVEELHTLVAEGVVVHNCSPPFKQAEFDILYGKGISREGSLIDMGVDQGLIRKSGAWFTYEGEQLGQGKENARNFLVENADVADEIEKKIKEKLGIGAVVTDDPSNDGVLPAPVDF
PriA SSB inh: inhibitors of Klebsiella pneumoniae PriA binding to SSB C-terminal tail, primary screen, biochemical, AlphaScreen. PriA–SSB C-terminal tail interaction (Klebsiella pneumoniae). AlphaScreen SSBct-PriA binding, biotinylated peptide. inhibition, % at 33 µM. actives 0.6% (n = 430,000); in the data active = inhibition mostly above about 37%, no sharp cut-off; inactive = mostly below about 20%;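 note: plate controls were negative control peptide for no effect and reference peptide for full effect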
PrP UTR inh: inhibition of PrP 5' UTR reporter expression; cell-based PrP 5' UTR mRNA reporter, plate reader; inhibition, % (concentration not given with the values); actives 0.35% (n = 340,000); AID 488862, 2010; in the data active = inhibition above about 52%; note: 0 = median of the neutral control wells
An asterisk follows results filed as active; u = inconclusive; x = no result given; ! = a repeat was not active. Sampled rows, rich in hits. Any-hit rate of the full collection: about 1.9%.

SMILES	PrPC surface inh	PfHsp40 rescue	BJeLR viability	RecA splice inh	PriA SSB inh	PrP UTR inh
COc1cc(O)c(CC=C(C)C)c(O)c1C(=O)CCc1ccc(O)cc1	3	210*	-7	12	-3	-11
O=C(O)c1cccc2c1-c1ccc(Cl)cc1C2	8	44*	x	x	-12	-2
O=C(/C=C/c1ccccc1)NNC(=O)c1cnccn1	x	x	x	x	38	x
CC(=O)c1ccc(N=Nc2ccc(N(C)C)cc2)cc1	9	0	1	-1	1	5
Cn1cnc(S(=O)(=O)N2CCC(S(=O)(=O)Cc3ccco3)CC2)c1	x	x	x	x	68*	x
Cc1ccnc(NC(c2cccnc2)c2ccc3cccnc3c2O)c1 (stereo not drawn)	9	-1	2	12	71	-13
COc1cnc(-c2ccccn2)nc1Oc1ccccc1	-3	2	4	4	64*	-1
COC(=O)c1ccc(C(=O)Nc2sccc2-c2nc(C)no2)cc1	x	x	x	x	1	x
COc1cccc(NC2=C(NCCO)C(=O)c3ccccc3C2=O)c1	-18	-2	-2	11	62	-30
N#CC1=C(N)C(C#N)(C#N)[C@H](c2c(F)cccc2F)[C@H]2CC3(CC=C12)OCCO3	1	-2	-2	35*	0	-11
Cc1ccc(-c2cn3cccc(C)c3n2)cc1N	x	x	x	x	1	x
O=C(CSc1ccc(-c2ccccn2)nn1)Nc1cccc([N+](=O)[O-])c1	x	x	x	x	48*	x
O=C(CN(c1ccc(F)cc1)S(=O)(=O)c1ccc2c(c1)OCCO2)NCc1cccnc1	0	1	-5	-2	52*	-24
c1ccc2c(c1)[IH]c1ccccc1-2	35*	8	x	x	1	-11
CC(C)=NNc1ncnc2nc[nH]c12	-3	-1	x	x	50*	-6
S=c1nc(C2COc3ccccc3O2)[nH][nH]1 (stereo not drawn)	-10	-2	4	-1	1	-51
COc1ccc(C)cc1NC(=O)C(=O)NCc1ccccc1F	x	x	x	x	-1	x
CC(=O)Nc1ccc(Oc2nc(-c3ccccn3)nc3ccccc23)cc1	-10	-1	12	1	-1	-52
Oc1c(I)cc(Cl)c2cccnc12	-1	246*	9	16	9	27
CCOc1ccccc1-c1noc(Cn2c(=O)n(-c3ccccc3C(=O)OC)c(=O)c3ccccc32)n1	x	x	x	x	17	x
Cc1cccn2cc(-c3cccc(N)c3)nc12	x	x	x	x	52*	x
O=C(CSc1ncnc2sc3c(c12)CCC3)NC[C@H]1CCCO1	x	x	x	x	-6	x
O=C(CS(=O)(=O)c1cn(CC(=O)N2CCOCC2)c2ccccc12)Nc1ccccc1C(F)(F)F	x	x	x	x	-9	x
COC(CNC(=O)c1ccc(N2CCc3ccccc32)c([N+](=O)[O-])c1)OC	-41	1	-1	3	48*	-26
Cc1cc(NC(=O)Nc2cccc(Cl)c2)n(-c2ccccn2)n1	7	101*	-11	5	-9	-10
SMILES	PrPC surface inh	PfHsp40 rescue	BJeLR viability	RecA splice inh	PriA SSB inh	PrP UTR inh
Cc1[nH]n(-c2ccccc2)c(=O)c1C(=O)c1ccc([N+](=O)[O-])cc1	-17	-1	-2	4	-12	-26
COc1ccc(Cl)cc1N1C(=O)CC(N2CCc3ccccc32)C1=O (stereo not drawn)	11	43*	1	0	3	3
CC(C(=O)Nc1nc(-c2ccccn2)cs1)N1NC2=CCCC2=CC1=O (stereo not drawn)	x	x	x	x	95*	x
O=[N+]([O-])c1cc(Cl)cc(C=Nn2cnnc2)c1O	x	x	x	x	-3	x
COc1ccc(/C=N/Nc2cc(C)nc(-n3nc(C)cc3C)n2)cc1	2	272*	-1	-2	x	-18
C=C1Nc2ccccc2N(CC(=O)Nc2nc(-c3ccccn3)cs2)C1=O	x	x	x	x	57	x
O=C(Nc1ccccc1-c1csc(-c2ccccc2F)n1)c1c[nH]c2ccccc12	x	x	x	x	-2	x
CC(=O)N(C)Cc1ccc(C(=O)CCl)cc1	3	-1	0	37*	-7	-20
Cc1ccc2sc(NC(=O)CN3C(=O)CCC3=O)nc2c1C	5	1	9	0	104*	-16
COc1ccc(NC(=S)NNc2ccc(S(=O)(=O)Nc3ccccc3C(=O)O)cc2[N+](=O)[O-])cc1	-31	1	6	2	55*	3
CC1CN(c2oc(COc3ccc(Cl)cc3Cl)nc2C#N)CC(C)O1 (stereo not drawn)	1	2	-1	4	43*	-9
Cc1onc(-c2ccccc2)c1C(=O)NC(=S)NNC(=O)c1ccco1	2	50*	-2	1	0	0
O=C(CCl)Nc1ccc(N2CCCCCC2)cc1	-7	3	-2	48*	31	-5
COc1ccc2c(c1)C(C)=CC(C)(C)N2S(=O)(=O)c1ccc(C)cc1	9	16	31	-1	-18	25
COc1ccc(OC)c(-c2cc(C(=O)N3CCN(C(=O)C4CC4c4cccs4)CC3)[nH]n2)c1 (stereo not drawn)	x	x	x	x	2	x
COc1cc(C=NNC(=O)C[n+]2ccccc2)cc(OC)c1OC	x	x	x	x	-13	x
CSc1ccc(CNC(=O)CSc2nccn2-c2cccc(C(=O)NCc3ccco3)c2)cc1	x	x	x	x	46*	x
O=C(/C=C/c1ccc(S(=O)(=O)N2CCOCC2)cc1)NC(=S)Nc1ccc(N2CCOCC2)cc1	4	46*	3	-2	-4	-12
Brc1cc2cccnc2c2ncccc12	x	x	x	x	151*	x
COc1cc(OC)c(Nc2c(C(=O)N3CCSCC3)cnc3ccc(F)cc23)cc1Cl	x	x	x	x	5	x
Cc1ccc(S(=O)(=O)NN=Cc2ccccc2F)cc1[N+](=O)[O-]	x	x	x	x	-3	x
CCCOc1cc2oc(=O)cc(C)c2cc1Cl	x	x	x	x	-4	x
Cc1cc(NC(=O)c2cccs2)n(C)n1	x	x	x	x	-2	x
O=c1c2[nH]c3ccc(Br)cc3c2ncn1CCCn1ccnc1	-3	7	-6	1	61*	-18
COC(=O)N1CCc2ccc(NS(=O)(=O)c3ccccc3Br)cc2C1	x	x	x	x	1	x
Cc1ccccc1Oc1nc(-c2ccccn2)nc2ccccc12	-1	245*	12	8	1	-43
Cn1c(=O)n(Cc2cccnc2)c(=O)c2c(N3CCN(C(=O)C4CC4)CC3)ccnc21	x	x	x	x	-1	x
COc1ccc(C(=O)NC(=S)NNC(=O)c2c(-c3ccccc3)noc2C)cc1OC	1	31*	16	5	-4	-14
N#CC1=C(NC(=O)CCl)NC(SCc2ccccc2)=C(C#N)C12CCCCC2	x	x	x	x	-7	x
